# According to PubChem BioAssay AID1159580 (chemical genetic matrix, 2015):
# The whole screen tested about 5,500 compounds, of which about 2,000 (36%) were called active. About 18% were inconclusive and are not listed. This is one part of the list. Values without a mark were called inactive. Rule as the data show it: active = normalized growth mostly below about 0.91 (no sharp cut-off); inconclusive = no clear call, values can overlap the other calls; inactive = mostly above about 0.92.
# Experiment: chemical genetic growth profiling, strain panel (AID 1159580);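 also: tested at 20 µM; growth read once vehicle control cultures reached saturation at 30 °C; 1 = growth at the plate median or of vehicle wells; lower values mean less growth of the strain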
# Details: growth OD
smiles,measurement,setting,value
COC(=O)c1c(OC)cc2c(c1C)Oc1c(Cl)c(O)c(Cl)c(C)c1C(=O)O2,normalized growth,"S. cerevisiae deletion strains, locus YJR075W, strain HOC1, active compounds read low",0.893
same,normalized growth,"S. cerevisiae deletion strains, locus YKL009W, strain mrt4, active compounds read low",0.975
same,normalized growth,"S. cerevisiae deletion strains, locus YKL068W, active compounds read low",0.976
same,normalized growth,"S. cerevisiae deletion strains, locus YKL085W, strain MDH1 (second series), active compounds read low",0.979
same,normalized growth,"S. cerevisiae deletion strains, locus YKL085W, strain MDH1, active compounds read low",0.979
same,normalized growth,"S. cerevisiae deletion strains, locus YKL160W, strain elf1, active compounds read low",0.993
same,normalized growth,"S. cerevisiae deletion strains, locus YKL190W, strain CNB1, active compounds read low",0.911 (active)
same,normalized growth,"S. cerevisiae deletion strains, locus YKR001C, strain vps1, active compounds read low",0.949
same,normalized growth,"S. cerevisiae deletion strains, locus YKR026C, strain gcn3, active compounds read low",0.977
same,normalized growth,"S. cerevisiae deletion strains, locus YKR091W, strain srl3, active compounds read low",0.986
same,normalized growth,"S. cerevisiae deletion strains, locus YLL001W, strain dnm1, active compounds read low",0.979
same,normalized growth,"S. cerevisiae deletion strains, locus YLL026W, active compounds read low",0.983
same,normalized growth,"S. cerevisiae deletion strains, locus YLL041C, strain sdh2, active compounds read low",0.978
same,normalized growth,"S. cerevisiae deletion strains, locus YLR027C, strain aat2, active compounds read low",0.991
same,normalized growth,"S. cerevisiae deletion strains, locus YLR039C, strain RIC1, active compounds read low",0.796
same,normalized growth,"S. cerevisiae deletion strains, locus YLR058C, strain SHM2, active compounds read low",0.919
same,normalized growth,"S. cerevisiae deletion strains, locus YLR102C, strain apc9, active compounds read low",0.927
same,normalized growth,"S. cerevisiae deletion strains, locus YLR113W, strain HOG1, active compounds read low",0.968
same,normalized growth,"S. cerevisiae deletion strains, locus YLR221C, strain rsa3, active compounds read low",0.982
same,normalized growth,"S. cerevisiae deletion strains, locus YLR258W, strain gsy2, active compounds read low",0.992
same,normalized growth,"S. cerevisiae deletion strains, locus YLR262C, strain YPT6 (second series), active compounds read low",0.927
same,normalized growth,"S. cerevisiae deletion strains, locus YLR262C, strain YPT6, active compounds read low",0.795
same,normalized growth,"S. cerevisiae deletion strains, locus YLR268W, strain sec22, active compounds read low",0.905
same,normalized growth,"S. cerevisiae deletion strains, locus YLR320W, strain mms22, active compounds read low",0.964
same,normalized growth,"S. cerevisiae deletion strains, locus YLR330W, strain CHS5, active compounds read low",0.929
same,normalized growth,"S. cerevisiae deletion strains, locus YLR342W, strain FKS1 (second series), active compounds read low",0.927
same,normalized growth,"S. cerevisiae deletion strains, locus YLR342W, strain FKS1, active compounds read low",0.986
same,normalized growth,"S. cerevisiae deletion strains, locus YLR357W, strain rsc2, active compounds read low",1.05
same,normalized growth,"S. cerevisiae deletion strains, locus YLR370C, strain arc18, active compounds read low",0.984
same,normalized growth,"S. cerevisiae deletion strains, locus YLR371W, strain rom2, active compounds read low",0.976
same,normalized growth,"S. cerevisiae deletion strains, locus YLR384C, strain iki3, active compounds read low",0.994
same,normalized growth,"S. cerevisiae deletion strains, locus YLR418C, strain cdc73, active compounds read low",0.863
same,normalized growth,"S. cerevisiae deletion strains, locus YML016C, strain PPZ1, active compounds read low",0.936
same,normalized growth,"S. cerevisiae deletion strains, locus YML032C, strain rad52, active compounds read low",0.96
same,normalized growth,"S. cerevisiae deletion strains, locus YML120C, strain ndi1, active compounds read low",0.973
same,normalized growth,"S. cerevisiae deletion strains, locus YML124C, strain tub3, active compounds read low",0.945
same,normalized growth,"S. cerevisiae deletion strains, locus YMR058W, strain fet3, active compounds read low",0.982
same,normalized growth,"S. cerevisiae deletion strains, locus YMR078C, strain ctf18, active compounds read low",0.935
same,normalized growth,"S. cerevisiae deletion strains, locus YMR125W, strain sto1, active compounds read low",1.01
same,normalized growth,"S. cerevisiae deletion strains, locus YMR129W, active compounds read low",1.01
same,normalized growth,"S. cerevisiae deletion strains, locus YMR205C, strain PFK2, active compounds read low",0.989
same,normalized growth,"S. cerevisiae deletion strains, locus YMR223W, strain ubp8, active compounds read low",0.947
same,normalized growth,"S. cerevisiae deletion strains, locus YMR231W, strain pep5, active compounds read low",0.993
same,normalized growth,"S. cerevisiae deletion strains, locus YMR263W, strain SAP30, active compounds read low",0.882 (active)
same,normalized growth,"S. cerevisiae deletion strains, locus YMR307W, strain GAS1, active compounds read low",0.869
same,normalized growth,"S. cerevisiae deletion strains, locus YNL067W, strain RPL9B, active compounds read low",0.895
same,normalized growth,"S. cerevisiae deletion strains, locus YNL071W, strain lat1, active compounds read low",0.982
same,normalized growth,"S. cerevisiae deletion strains, locus YNL128W, strain TEP1, active compounds read low",0.89
same,normalized growth,"S. cerevisiae deletion strains, locus YNL153C, strain GIM3, active compounds read low",0.909
same,normalized growth,"S. cerevisiae deletion strains, locus YNL183C, strain NPR1, active compounds read low",0.9
same,normalized growth,"S. cerevisiae deletion strains, locus YNL209W, strain ssb2, active compounds read low",0.996
same,normalized growth,"S. cerevisiae deletion strains, locus YNL233W, strain BNI4, active compounds read low",0.938
same,normalized growth,"S. cerevisiae deletion strains, locus YNL248C, strain rpa49, active compounds read low",1.02
same,normalized growth,"S. cerevisiae deletion strains, locus YNL250W, strain rad50, active compounds read low",0.986
same,normalized growth,"S. cerevisiae deletion strains, locus YNL271C, strain bni1, active compounds read low",0.985
same,normalized growth,"S. cerevisiae deletion strains, locus YNL298W, strain CLA4, active compounds read low",0.977
same,normalized growth,"S. cerevisiae deletion strains, locus YNL307C, strain MCK1, active compounds read low",0.838 (active)
same,normalized growth,"S. cerevisiae deletion strains, locus YNL322C, strain KRE1 (second series), active compounds read low",0.997
same,normalized growth,"S. cerevisiae deletion strains, locus YNL322C, strain KRE1, active compounds read low",0.937
same,normalized growth,"S. cerevisiae deletion strains, locus YNR049C, strain mso1, active compounds read low",0.994
same,normalized growth,"S. cerevisiae deletion strains, locus YNR052C, strain pop2, active compounds read low",0.948
same,normalized growth,"S. cerevisiae deletion strains, locus YOL006C, strain TOP1, active compounds read low",0.757
same,normalized growth,"S. cerevisiae deletion strains, locus YOL012C, strain htz1",0.865
same,normalized growth,"S. cerevisiae deletion strains, locus YOL147C, strain pex11, active compounds read low",0.946
same,normalized growth,"S. cerevisiae deletion strains, locus YOR001W, strain rrp6, active compounds read low",1.01
same,normalized growth,"S. cerevisiae deletion strains, locus YOR061W, strain CKA2, active compounds read low",0.892
same,normalized growth,"S. cerevisiae deletion strains, locus YOR069W, strain VPS5, active compounds read low",0.953
same,normalized growth,"S. cerevisiae deletion strains, locus YOR070C, strain gyp1, active compounds read low",0.984
same,normalized growth,"S. cerevisiae deletion strains, locus YOR080W, strain dia2, active compounds read low",0.992
same,normalized growth,"S. cerevisiae deletion strains, locus YOR083W, strain WHI5, active compounds read low",0.997
same,normalized growth,"S. cerevisiae deletion strains, locus YOR106W, strain vam3, active compounds read low",1.01
same,normalized growth,"S. cerevisiae deletion strains, locus YOR136W, strain idh2, active compounds read low",0.943
same,normalized growth,"S. cerevisiae deletion strains, locus YOR144C, strain elg1, active compounds read low",0.947
same,normalized growth,"S. cerevisiae deletion strains, locus YOR184W, strain ser1, active compounds read low",0.918
same,normalized growth,"S. cerevisiae deletion strains, locus YOR231W, strain MKK1, active compounds read low",0.927
same,normalized growth,"S. cerevisiae deletion strains, locus YOR265W, strain rbl2, active compounds read low",0.989
same,normalized growth,"S. cerevisiae deletion strains, locus YOR270C, strain vph1, active compounds read low",0.927
same,normalized growth,"S. cerevisiae deletion strains, locus YOR290C, strain snf2, active compounds read low",0.995
same,normalized growth,"S. cerevisiae deletion strains, locus YOR316C, strain cot1, active compounds read low",0.933
same,normalized growth,"S. cerevisiae deletion strains, locus YPL051W, strain arl3, active compounds read low",0.98
same,normalized growth,"S. cerevisiae deletion strains, locus YPL055C, strain LGE1, active compounds read low",0.864
same,normalized growth,"S. cerevisiae deletion strains, locus YPL078C, strain atp4, active compounds read low",0.982
same,normalized growth,"S. cerevisiae deletion strains, locus YPL106C, strain sse1, active compounds read low",1.03
same,normalized growth,"S. cerevisiae deletion strains, locus YPL240C, strain hsp82, active compounds read low",0.979
same,normalized growth,"S. cerevisiae deletion strains, locus YPL241C, strain CIN2, active compounds read low",0.913 (active)
same,normalized growth,"S. cerevisiae deletion strains, locus YPL256C, strain CLN2, active compounds read low",0.938
same,normalized growth,"S. cerevisiae deletion strains, locus YPR119W, strain clb2, active compounds read low",0.937
same,normalized growth,"S. cerevisiae deletion strains, locus YPR141C, strain kar3, active compounds read low",0.968
same,normalized growth,"S. cerevisiae deletion strains, locus YPR163C, strain tif3, active compounds read low",0.901 (active)
same,normalized growth,"S. cerevisiae deletion strains, locus YPR167C, strain met16, active compounds read low",0.927
same,normalized growth,"S. cerevisiae deletion strains, strain wtn01, active compounds read low",0.936
same,normalized growth,"S. cerevisiae strains, strain wild type, active compounds read low",0.915
